For 23 compounds, inhibition results are on record in PubChem BioAssay.

In general, inhibition refers to how much of the control response was suppressed.

The structures appear in SMILES notation. Values without a mark were called inactive. No rule for the calls is given here.

The target in the assay is Pantothenate synthetase (Mycobacterium tuberculosis (strain ATCC 25618 / H37Rv)) (UniProt P9WIL5). Nature of the assay: Coupled enzyme confirmation of inhibitors against recombinant Mtb PanC (AID 375).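 Also: 0% = full reaction with vehicle and 100% = no enzyme background.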 Conditions: coupled enzyme assay; at 10 µM, active compounds read high.
Sequence of Pantothenate synthetase (Mycobacterium tuberculosis (strain ATCC 25618 / H37Rv)) (P9WIL5 whole entry, looked up): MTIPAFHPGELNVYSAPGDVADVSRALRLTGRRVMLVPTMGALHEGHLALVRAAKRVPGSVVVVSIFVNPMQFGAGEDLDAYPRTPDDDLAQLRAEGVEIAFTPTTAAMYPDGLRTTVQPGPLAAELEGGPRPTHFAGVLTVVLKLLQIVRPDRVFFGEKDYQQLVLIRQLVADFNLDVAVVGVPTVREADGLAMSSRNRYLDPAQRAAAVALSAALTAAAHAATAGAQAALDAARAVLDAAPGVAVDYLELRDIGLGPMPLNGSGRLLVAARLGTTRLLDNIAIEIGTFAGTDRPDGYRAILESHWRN
Take `O=C(CCn1c(=O)oc2ccccc21)N1CCCCCC1`: the inhibition was 0%.

Turning to `CCOC(=O)CC(=O)c1cc(OC)c(OC)c(OC)c1`, the inhibition was 0%. `Cc1ccsc1C1C2=C(CCCC2=O)Nc2ncnn21` (stereo not drawn): the inhibition is 0%. On to `Cc1ccc(S(=O)(=O)N2CCC(C(=O)NCCN3CCCCCC3)CC2)cc1`, for which the inhibition is 0%. On to `COc1ccccc1N1CCN(S(=O)(=O)CC23CCC(CC2=O)C3(C)C)CC1` (stereo not drawn), for which the inhibition is 1%. As to `Cc1ncc(CSc2nc3ccccc3[nH]2)c(N)n1`, the inhibition was 5%.

As for `CCN(CC)c1ccc2cc(NC(=O)CCC(=O)O)c(=O)oc2c1`, the inhibition is 0%. `COc1ccc(-c2noc(COc3ccc4ccccc4c3Br)n2)cc1OC`: the inhibition is 6%. The result for `Nc1nc(Cl)nc2c1ncn2[C@@H]1O[C@H](CO)[C@@H](O)[C@H]1O` reads 3%. Regarding `CC(C)(C)n1ncc2c(=O)n(CC(=O)c3ccccc3)cnc21`, the inhibition is 0%. The result for `CSCCC(N=CC1=C(O)CC(C)(C)CC1=O)C(=O)O` (stereo not drawn) reads 2%; that for `CC1Cc2ccccc2N1C(=O)c1cccnc1` (stereo not drawn), 0%. As to `O=C(Nc1ccc2c(c1)nc1n2CCN(Cc2ccccc2)C1)c1cccs1`, the inhibition is 0%. With `CCOC(=O)CS(=O)(=O)c1nc(-c2ccccc2)cc(C(F)(F)F)n1`, the inhibition is 3%.

As for `Cc1ccc(C(=O)CC2(O)C(=O)N(CN3CCOCC3)c3ccccc32)cc1` (stereo not drawn), the inhibition is 7%. Regarding `CCSc1nc(C)nc2c1oc1ccccc12`, the inhibition was 0%. Regarding `CCCCOc1cc(C(=O)NCCN(CC)CC)c2ccccc2n1`, the inhibition was 0%. The result for `Cc1ccc(-c2cc(C(F)F)nc(N3CCC(C)CC3)n2)cc1` reads 6%; that for `CCOC(=O)CN1C2=NCCN2c2ccccc21`, 6%. Consider `O=C(CSC1=NCCS1)NCc1ccco1`, for which the inhibition is 0%. In the case of `Cc1ccc(-c2cc(C(=O)NCCN3CCOCC3)no2)cc1`, the inhibition was 3%.

As for `O=C(CSc1nnc2scc(-c3ccccc3)n12)N1CCN(Cc2ccccc2)CC1`, the inhibition is 6%.

For `O=C(c1ccc(COc2c(F)c(F)c(F)c(F)c2F)o1)N1CCOCC1`, the inhibition is 4%.
